# PubChem BioAssay
# Tests used:
# [1] = molecular target: Tumor necrosis factor receptor superfamily member 10B (Homo sapiens) (UniProt O14763); experiment: caspase-8 TRAIL sensitization, hit retest, confirmation, cell-based, NB7+caspase-8, with/without TRAIL, luminescence panel (AID 651596); conditions: NB7 neuroblastoma + caspase-8, TRAIL sensitization, luminescence viability, with TRAIL, mean of runs, at 10 µM, stronger effect = higher value
# [2] = as above; conditions: NB7 neuroblastoma + caspase-8, without TRAIL, luminescence viability, without TRAIL, mean of runs, at 10 µM
# [3] = molecular target: Tumor necrosis factor receptor superfamily member 10B (Homo sapiens) (UniProt O14763); experiment: TRAIL sensitizers in caspase-8 expressing neuroblastoma cells, dose response, NB7 cells plus caspase-8, luminescence, panel (AID 652002); conditions: NB7 neuroblastoma +caspase-8, TRAIL sensitization, luminescence viability, NB7+Caspase-8, with TRAIL, run 1; at 12.5 µM (top of the series)
# [4] = molecular target: Tumor necrosis factor receptor superfamily member 10B (Homo sapiens) (UniProt O14763); experiment: as above; conditions: NB7 neuroblastoma +caspase-8, TRAIL sensitization, luminescence viability, NB7+Caspase-8, with TRAIL, run 2; at 12.5 µM (top of the series)
# [5] = as above; conditions: NB7 neuroblastoma +caspase-8, no TRAIL, compound-alone cytotoxicity counter-screen, luminescence viability, NB7+Caspase-8, run 1; at 12.5 µM (top of the series) unless noted
# [6] = as above; conditions: NB7 neuroblastoma +caspase-8, no TRAIL, compound-alone cytotoxicity counter-screen, luminescence viability, NB7+Caspase-8, run 2; at 12.5 µM (top of the series) unless noted
# Tumor necrosis factor receptor superfamily member 10B (Homo sapiens), sequence (O14763 whole entry, looked up): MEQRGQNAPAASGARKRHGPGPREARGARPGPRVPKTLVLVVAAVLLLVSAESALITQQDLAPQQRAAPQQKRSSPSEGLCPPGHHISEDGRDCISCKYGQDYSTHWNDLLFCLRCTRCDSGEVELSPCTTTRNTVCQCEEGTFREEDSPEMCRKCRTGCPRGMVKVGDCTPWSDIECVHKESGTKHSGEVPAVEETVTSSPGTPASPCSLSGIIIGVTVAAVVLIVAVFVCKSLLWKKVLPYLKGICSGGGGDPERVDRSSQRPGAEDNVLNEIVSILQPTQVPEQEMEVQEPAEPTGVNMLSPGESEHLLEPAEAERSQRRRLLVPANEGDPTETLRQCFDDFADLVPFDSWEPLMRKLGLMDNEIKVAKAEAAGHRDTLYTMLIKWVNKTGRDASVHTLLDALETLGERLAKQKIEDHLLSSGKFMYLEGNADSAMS
Compound,activity [1],activity [2],"activity, % sensitization [3]","activity, % sensitization [4]","activity, % sensitization [5]","activity, % sensitization [6]"
CCOc1ccc(NC(=O)Nc2cccs2)cc1,63.8%,46.8%,36.3%,52.3%,40.7%,47.8%
C#Cc1ccc(NC(=O)C2(C)CCN2C(=O)Cc2ccc(C(C)C)cc2)cc1 (stereo not given),79.1%,49.2%,18.4%,11.5%,1.52%,54.8%
COc1ccc(-c2nc(-c3ccc(NC(=O)c4ccncc4)cc3)no2)cc1OC,70.5%,47.2%,-12.9%,-17.5%,2.44%,-14.5%
CC(=O)c1ccc(NC(=O)Nc2cccnc2)cc1,52.1%,45%,32.2%,44.9%,35.1%,43.9%
COc1ccc(NS(=O)(=O)c2cccc(C(=O)N/N=C/c3c(F)c(F)c(F)c(F)c3F)c2)cc1,77.2%,47.5%,7.56%,35.1%,-2.02%,41.3%
Cc1cccc2nc(=S)n(C(=O)c3ccco3)n12,54.6%,44.5%,-5.2%,-6.02%,-1.17%,-18.3%
Cc1ccc2oc(-c3cccc(N)c3)nc2c1,60.5%,46.2%,45.8%,58.3%,53%,34%
COc1ccccc1C=NNC(=O)NN=Cc1ccccc1OC,61%,46.5%,42.5%,48.3%,54.1%,35.8%
CN(C)CCCN(C(=O)c1ccc(S(=O)(=O)N2CCCc3ccccc32)cc1)c1nc2ccc(F)cc2s1,55.7%,52.9%,-21.5%,18.8%,-8.84%,17.9%
CN(C(=O)COC(=O)c1cnc(Cl)c(Cl)c1)C1CCCCC1,68.5%,47.4%,11.9%,14.2%,-5.35%,13.1%
